Assay results reported in the supplement of paper PMC5662767.

Test system: Drosophila S2 cl14 SmoIP sensor cells
Experiment: normalized SmoIP GFP fluorescence (untreated unstimulated = 0%, untreated Hh-stimulated = 100%); higher = more Smo activation sensor fluorescence
Conditions: compound concentration: 2 uM, 24 h
[1] = stimulation: Hh conditioned medium (+Hh)
[2] = stimulation: mock conditioned medium (-Hh)
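Note: flow cytometry read-out as median GFP intensity of gated cells, compounds added 30 min before Hh-conditioned or mock medium, mock-treated cells serving as unstimulated baseline.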

SMILES | normalized SmoIP GFP fluorescence [1] [%] | normalized SmoIP GFP fluorescence [2] [%]
Cc1ccc(C(=O)Nc2ccc(CN3CCN(C)CC3)c(C(F)(F)F)c2)cc1C#Cc1cnc2cccnn12 | 128 | 11.3
CNC(=O)c1cc(Oc2ccc(NC(=O)Nc3ccc(Cl)c(C(F)(F)F)c3)c(F)c2)ccn1 | 100 | 27.4
N#CCNC(=O)c1ccc(-c2ccnc(Nc3ccc(N4CCOCC4)cc3)n2)cc1 | 208 | 53.3
